GLP-1R inv ag – GLP-1 receptor (human) inverse agonism. P43220. HEK293 GLP-1R CRE-luciferase, luminescence, 24 h; GLP-1R form is constitutively active. Potency, µM (doses to about 38.3 µM), for inactives: at the highest dose activity change, negative = inhibition, usual class: inhibitors. hit rate 1.6% among 410,000; note: % is set by controls: 0 for no effect and ±100 for the full control effect; nearly all actives have a fitted effect of over 55% in size
Target sequence (P43220 whole entry, looked up): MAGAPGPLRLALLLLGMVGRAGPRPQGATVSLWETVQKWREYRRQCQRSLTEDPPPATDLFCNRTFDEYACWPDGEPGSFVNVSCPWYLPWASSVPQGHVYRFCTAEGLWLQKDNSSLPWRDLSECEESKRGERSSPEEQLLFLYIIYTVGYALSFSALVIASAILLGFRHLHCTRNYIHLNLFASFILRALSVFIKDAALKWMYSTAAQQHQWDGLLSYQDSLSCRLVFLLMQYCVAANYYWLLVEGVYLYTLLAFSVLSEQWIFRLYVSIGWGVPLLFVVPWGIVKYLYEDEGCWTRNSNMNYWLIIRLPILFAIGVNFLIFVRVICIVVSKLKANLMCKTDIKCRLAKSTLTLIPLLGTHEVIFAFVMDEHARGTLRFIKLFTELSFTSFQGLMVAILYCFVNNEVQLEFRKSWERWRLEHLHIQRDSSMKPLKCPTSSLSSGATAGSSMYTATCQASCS
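Inverse agonism was detected as reduced cAMP-driven luciferase luminescence after 24 h compound treatment. The cells were HEK293 clones expressing constitutively active human GLP-1R with the reporter. Reporter-only and GPR119 cell lines served as counterscreen controls.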
PTHR1 agonist – agonists of human PTHR1 parathyroid hormone receptor; HEK293 GP2 PTHR1 cells, GloSensor cAMP luminescence, 1 h; AID 743266; Q03431; Potency, µM (highest dose often 115 µM), without a hit: at the top dose activation, most hits filed as activators; hit rate 0.075% among 410,000; note: nearly all actives have a fitted effect of over 55% in size
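HEK-293-derived GP2 cells expressing PTHR1 and a GloSensor cAMP reporter, 3,000/well, plated overnight, given luciferin plus IBMX (each 0.5 mM as added) for 1 h at 37 °C, then compound for 1 h at 37 °C. Luminescence was read after 15 min at room temperature.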
RGS4 inhibitor – human RGS4 inhibition. Transcreener GDP fluorescence polarization, RGS4-accelerated GTP hydrolysis. Potency, µM (series often up to 114 µM), for inactives: top-dose activity change, negative = inhibition, usual class: inhibitors. hit rate 0.039% among 390,000. AID 504845; note: % is set by controls: 0 for no effect and ±100 for the full control effect; nearly all actives have a fitted effect of over 75% in size
Target sequence (P49798 whole entry, looked up): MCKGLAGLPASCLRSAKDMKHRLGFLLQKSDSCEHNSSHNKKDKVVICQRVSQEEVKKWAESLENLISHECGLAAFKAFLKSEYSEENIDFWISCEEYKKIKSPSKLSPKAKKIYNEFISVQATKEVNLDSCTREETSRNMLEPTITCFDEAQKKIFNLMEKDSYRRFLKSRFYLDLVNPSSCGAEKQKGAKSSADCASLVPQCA
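MLSMR compounds (23 nl, pin-transferred) preincubated 10 min at room temperature with a 500nM (2x) first reagent, then RGS4 at 900nM (2x) plus Transcreener GDP mix added; fluorescence polarization (620/688 nm) read before and after 90 min at 30 °C.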
GLP-1R agonist – GLP-1 receptor (human) agonism; hit rate 0.007% among 380,000; HEK293 GLP-1R CRE-luciferase, luminescence, 4-6 h; cells express a hypersensitive GLP-1R form; Potency, µM (titrated, usually from 45.6 µM), without a hit: at the top dose activation, usual class: activators; P43220; note: % of control where 0% means no effect
HEK293 tox – cytotoxicity counter-screen for GLP-1 receptor inverse agonists. HEK293 cAMP-luciferase reporter cells, luminescence, 24 h. Potency, µM (top dose mostly 38.3 µM), inactives show at the highest dose activity change, negative = inhibition, most hits filed as inhibitors. hit rate 0.13% among 410,000. AID 624418;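 note: loss of luciferase light is scored as toxicity; % is set by controls: 0 for no effect and ±100 for the full control effect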
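Cells in DMEM/10% Nu serum/1% pen-strep, 1536-well format. Pre-incubated 12 h, dosed with 23 nL compound, incubated a further 24 h. Luciferase detection, 12 min at room temp, luminescence.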
* = called active by the depositor; i = inactive; ? = inconclusive; nt = not tested or not shown; [ ] = remark or other dose. Sampled rows, rich in hits. Any-hit rate of the full collection: about 1.7%. Calls come from the whole dose curve; as a rule, active = well fitted curve in the direction sought with a large enough effect; inconclusive = small, poorly fitted or top-dose-only effect, or another doubt; inactive = no such curve, though single readings can be large; an effect the other way counts as inactive or inconclusive. Potency is the fitted concentration of half-maximal effect.

SMILES | GLP-1R inv ag | PTHR1 agonist | RGS4 inhibitor | GLP-1R agonist | HEK293 tox
COc1ccc(NC(=O)Nc2ccc3c(c2)C(=O)N([C@H](C)CO)C[C@H](C)[C@@H](CN(C)C(=O)Nc2ccccc2)O3)cc1 | -3% | -9% | 20% | -4% | -15%
Cc1ccc(N2C(=O)CCSC23C(=O)N(Cc2ccccc2)c2ccccc23)cc1 (stereo not given) | 5% | -16% | 5% | nt | 0%
COc1ccc(/C(C)=N/NC(=S)NCc2ccco2)cc1 | 11µM* | -9% | -28% | 23% | ?
COc1ccc(C(c2nnnn2C2CCCC2)N2CCC(C)CC2)c(OC)c1 (stereo not given) | 10µM* | -29% | 7% | 6% | -7%
N#C/C(=C(/O)COC(=O)CSc1ccc2ccccc2c1)c1nc2ccccc2[nH]1 | 7.9µM* | -7% | -5% | -17% | ?
CC(C)(C)OC(=O)N1CCN(C(=O)c2[nH]cnc2C(=O)N[C@@H](Cc2ccccc2)C(=O)OCc2ccccc2)CC1 | 1% | -20% | 4% | 6% | 8%
CC=CC1OCC(CC)C(CCC)O1 (stereo not given) | -23% | i | 6% | 2% | -1%
COCCCNCCCCSc1ccc(Cl)cc1 | 11µM* | i | 14% | 20% | -4%
COc1ccc([C@@H]2CC=C(C(=O)O)[C@H](c3ccc(Cl)cc3)N2S(=O)(=O)c2ccccc2C)cc1 | ? | -1% | -6% | -3% | -24%
Cc1c(C(=O)N(Cc2ccc(N(C)C)cc2)CC2CCCO2)oc2ccccc12 (stereo not given) | 10µM* | -17% | 14% | 30% | 1%
CCOC(=O)c1cc(-c2ccccc2)n(-c2cccc(C(=O)Nc3cccc(F)c3)c2)c1C | ? | -13% | -31% | nt | -19%
COc1cccc(CN(C)C(=O)CCN(c2ccccc2)S(=O)(=O)c2ccc(C)cc2)c1OC | 8.9µM* | -25% | -18% | 16% | -11%
CCCCCn1c(=O)[nH]c2cc(C(=O)NCCN3CCCCC3C)ccc2c1=O (stereo not given) | ? | 16% | -14% | 1% | 2%
CCc1ccc(-n2c(=O)c3sc4ccccc4c3n(CC(=O)NCc3ccccc3)c2=O)cc1 | 7% | -11% | 21% | 1% | 11%
CCCc1cc(C(=O)Nc2ccc(C(=O)c3ccc(C)cc3)cc2)n(C)n1 | 5.6µM* | -27% | 24% | -3% | -8%
Cc1cc(C)c(S(=O)(=O)N2CCN(C(=O)c3ccc(-n4nc(C)c(Cl)c4C)cc3)CC2)c(C)c1 | 7.1µM* | -11% | 23% | 1% | 7%
CC(C)CC(COCc1cccc(Cl)c1)N1CCN(C(=O)c2ccc(C(F)(F)F)cc2)CCC1=O (stereo not given) | 10µM* | -50% | -2% | -2% | -13%
Cc1onc(-c2ccccc2Cl)c1C(=O)Nc1ccc(Cl)cn1 | ? | -9% | 9% | 4% | 6%
CN1CCN(S(=O)(=O)c2ccc(N3CCN(S(=O)(=O)/C=C/c4ccccc4)CC3)nc2)CC1 | 7.9µM* | i | -25% | -3% | -14%
O=C1c2ccccc2-c2onc3c(N4CCN(CCO)CC4)cc(N4CCN(C(=O)c5ccco5)CC4)c1c23 | 11µM* | -25% | ? | 6% | ?
COc1ccc(Cl)cc1NC(=O)Cn1nc(C(F)(F)F)c2c1CCCC2 | 13µM* | -8% | -2% | -9% | 5%
CCCNC(=O)c1onc(CSc2ccc(Cl)cc2)c1C(=O)NCCC(C)C | 10µM* | i | 4% | 9% | 0%
O=C1c2ccccc2C2=Nc3ccccc3SC(c3ccc(Cl)cc3)C12 (stereo not given) | 13µM* | -6% | 9% | 1% | ?
CCOC(=O)C1CCCN(C(=O)c2ccc(C(=O)c3ccccc3)cc2)C1 (stereo not given) | ? | -14% | -44% | 5% | -4%
C=CC[C@H](CC(=O)N(CCO)Cc1ccccc1)C(=O)N[C@H](COC(=O)[C@@H](CC=C)Cc1ccc(F)cc1)C(C)(C)C | 10µM* | -32% | -7% | 0% | -25%
SMILES | GLP-1R inv ag | PTHR1 agonist | RGS4 inhibitor | GLP-1R agonist | HEK293 tox
O=C(Nc1cccc(C(=O)O)c1)Nc1ccccc1Cl | 4.5µM* | -31% | -18% | -4% | -2%
CCOc1ccc(-c2[nH]ncc2Oc2ccccc2OC)c(O)c1 | 8.9µM* | -63%[57.5 µM] | -13% | 10% | ?
O=C(CSc1nnc(-c2ccccc2)o1)Nc1ccccc1F | ? | -29% | ? | 0% | -3%
CCCCCCSc1nnc(-c2cnn(-c3ccccc3)c2-n2cccc2)n1C | 4.5µM* | -90% | -28% | -3% | ?
CCCCN(C)c1c(C)nc2ccc(C(=O)N(C)Cc3ccco3)cn12 | 5% | -3% | nt | 3% | -9%
Cc1ccc(S(=O)(=O)N(Cc2ccccc2)Cc2ccco2)cc1 | 11µM* | i | -3% | -8% | 15%
Cc1ccc(C)c(Cn2c(=O)c3c(nc4n3CCN4c3ccc(F)cc3)n(C)c2=O)c1 | -12% | ? | 14% | nt | 19%
Cc1cc(=O)n(CC(=O)Nc2ccc([N+](=O)[O-])cc2)c(-n2nc(C)cc2C)n1 | 10% | i | 4% | nt | 2%
CCCCC/C=C\C\C=C/C=C/C=C/[C@@H](SC[C@H](N)C(=O)NCC(=O)O)[C@@H](O)CCCC(=O)O | nt | nt | 27µM* | nt | nt
CN(CC(=O)Nc1ccccc1Cl)C(=O)c1ccc(Cl)c(S(=O)(=O)N2CCCCCC2)c1 | ? | -31% | 6% | 13% | -16%
O=C(Oc1c(-c2ccccc2)oc2ccccc2c1=O)c1ccccc1 | 5µM* | -15% | 23% | -1% | 72%
CN(C)c1ccc(N=Nc2ccccc2Br)cc1 | ? | -86% | 25% | -4% | ?
O=C(Oc1cccc(/C=N/Nc2nc(N3CCOCC3)nc(N3CCOCC3)n2)c1)c1ccco1 | ? | -12% | -14% | 3% | -1%
Cc1nc(-c2cccc(NC(=O)Nc3ccc([N+](=O)[O-])cc3)c2)no1 | 3.5µM* | -44% | ? | -8% | ?
Cc1ccccc1C(=O)Nc1nnc(S(=O)(=O)N2c3ccccc3CC2C)s1 (stereo not given) | 11µM* | -85% | -32% | nt | -3%
COc1ccc(/C=C/C(=O)Nc2ccc(Cl)c(Cl)c2)cc1OC | 8.9µM* | -45% | -22% | nt | ?
CCSc1nnc(NC(=O)NC(CC)(C(F)(F)F)C(F)(F)F)s1 | 7.1µM* | -28%[57.5 µM] | 4% | -30% | ?
O=C(Nc1ccccc1)N(Cc1ccccc1)Cc1ccccc1 | 0% | i | -5% | 7% | 3%
O=C(NCCCN1CCOCC1)c1ccc2c(c1)N(Cc1ccc(F)cc1)CCS2 | 2.2µM* | i | 1% | 0% | -3%
O=C(Nc1ccccc1)C1Cc2c(-c3ccco3)ccnc2O1 (stereo not given) | 13% | -1% | nt | 16% | 1%
CCn1cc(C(=O)NCCCN(CC(C)C)CC(C)C)c(=O)c2cc(S(=O)(=O)N(C)C3CCCCC3)ccc21 | 6% | -4% | -5% | -5% | 6%

Compound activity: PubChem BioAssay, National Center for Advancing Translational Sciences (NCATS)
